Test results from PubChem BioAssay AID1963321 (National Center for Advancing Translational Sciences (NCATS), 2024).
Inconclusive results are not listed. The source made the active and inactive calls. The call rests on the fitted dose curve.

The compounds below were run against cAMP-dependent protein kinase catalytic subunit alpha (Homo sapiens) (UniProt P17612) (assay: Protein Kinase A (PKA-HiBiT) enzymatic inhibition screen - Functional assay). Details: luminescence; series mostly up to 57.5 µM.
Source text: National Center for Advancing Translational Sciences (NCATS),
National Institute of Health (NIH), Maryland
Discovery and optimization of novel protein-binding ligands underlies many of the methods and applications of biology, drug discovery, clinical diagnostics, and environmental toxicology. Assays for detecting the interaction of, for example, a molecule with a macromolecular target also referred to here as the target of interest (TOI) is dependent on a compatible output technology. Depending on the nature and knowledge surrounding the TOI, whether a receptor, enzyme, regulatory subunit or scaffold, or a sequence-defined nucleic acid folded into a complex tertiary structure, assay strategies can vary widely.
Here we exploit ligand-biased changes in the structural dynamics of the target protein to control reporter alpha complementation allowing a non-competitive, non-functional, non-separation measure of ligand-target interaction.
Using a chemical library of >1,200 compounds enriched for scaffolds known to be associated with the inhibition of firefly luciferase (FLuc) activity (PubChem AIDs 2309) we first illustrate and compare the Structural Dynamics Response (SDR) assay vs. the standard functional FLuc enzyme assay (2). Secondly, we show the specificity and sensitivity of the SDR for the Abelson tyrosine kinase (ABL1) compared to the serine/threonine protein kinase A, using an enriched chemical library of 128 compounds selected, in part, for activity annotated with ABL1 kinase activity using the Pharos database (3).
(1) A. S. Dixon et al., NanoLuc Complementation Reporter Optimized for Accurate Measurement of Protein Interactions in Cells. ACS Chem Biol 11, 400-408 (2016).
Chemistry & Biology, 19, 1060 - 1072 (2012).
(3) K. J. Kelleher et al., Pharos 2023: an integrated resource for the understudied human proteome. Nucleic Acids Res 51, D1405-D1416 (2023).
PROTOCOL TABLE (as described by Inglese J, Shamu CE and Guy RK. 2007)
SEQUENCE No. (e.g., 1, 2, 3, etc.); […] (e.g., C. elegans, Compounds, Incubation, Read, etc.); VALUE and DESCRIPTION.
1. Reagent. Dispense 4 uL PKA-N-HiBiT enzyme per well at a final enzyme concentration of 10 nM in buffer with 87.5 uM ATP (functional assay) into columns 2-48 of four replicate Greiner 1536-well white,solid bottom high base, medium plates per assay. Dispense respective buffer without enzyme at 4 uL/well in column 1 of assay plates using BioRaptr 2.
2. Compounds. Library compounds added at 23 nL/well by pin transfer. DMSO neutral control and H-89 positive control added at 25 nL/well, transfer by Mosquito dispenser.
3. Incubation. Incubate enzyme and compounds at room temperature for 30 min, protect from light.
4. Reagent. (Functional assay) Transfer 25 nL of kemptide peptide substrate to each well of four replicate kinase assay plates with Mosquito dispenser.
5. Incubation. (Functional assay) Kinase Enzyme incubated with peptide substrate for 3 h at room temperature, protected from light.
6. Reagent. (Functional assay) Add 4 uL/well of Kinase-Glo Plus reagent (Promega) to kinase activity assay plates.
7. Detector. (Functional assay) Luminescence measured using CCD-based camera (ViewLux) with settings as follows: Exposure, 1 sec; Gain, High; Speed, Slow; Binning, 2X.
Inglese J, Shamu CE and Guy RK, Reporting data from high throughput screening of small molecule libraries, Nature Chemical Biology, 2007, 3(8): 438-441. doi.org/10.1038/nchembio0807-438.

Potency, inactive:
COc1ccc(CNC(=O)Nc2ncc([N+](=O)[O-])s2)cc1
CCCS(=O)(=O)Nc1ccc(F)c(C(=O)c2c[nH]c3ncc(Cl)cc23)c1F
Cc1ccc(C(=O)Nc2ccc(Oc3cc4cnn(C)c4cc3-c3cn[nH]c3)c(F)c2)c(=O)n1-c1ccc(F)cc1
COc1cc(NC(=O)c2cccc(-n3cc(NC(=O)Nc4cccc(C)c4)cn3)c2)cc(OC)c1OC
CC(C)CCN1c2nc(Nc3cc(F)c(O)c(F)c3)ncc2N(C)C(=O)C1C (stereo not given)
CN1CCN(C2CCC(n3cc(-c4ccc(Oc5ccccc5)cc4)c4c(N)ncnc43)CC2)CC1 (stereo not given)
NC1CCC(Nc2nc(Nc3ccc(C(=O)N4CCCCC4)cc3)c3ncn(-c4cccc(F)c4)c3n2)CC1 (stereo not given)
c1ccc(-c2oc3ncnc(NC[C@@H]4CCCO4)c3c2-c2ccccc2)cc1
CN1CCN(c2ccc(Nc3ncc4cc(C#N)c(=O)n(C5CCCC5)c4n3)cc2)CC1
Cc1[nH]c(/C=C2\C(=O)Nc3ccc(S(=O)(=O)Cc4c(Cl)cccc4Cl)cc32)c(C)c1C(=O)N1CCC[C@@H]1CN1CCCC1
CSc1cccc(Nc2ncc3cc(-c4c(Cl)cccc4Cl)c(=O)n(C)c3n2)c1
N#Cc1ccc2ncnc(NCCc3ccccc3)c2c1
COc1cc2ncnc(-n3nc(-c4ccccn4)nc3N)c2cc1OC
C=CC(=O)Nc1cccc(Oc2nc(Nc3ccc(N4CCN(C)CC4)cc3OC)ncc2Cl)c1
COc1cc(N2CCOCC2)ccc1Nc1ncc(Cl)c(Nc2ccccc2NS(C)(=O)=O)n1
FC(F)(F)c1ccc(/C=C/c2nc(COc3ccc(CCCCn4ccnn4)cc3)co2)cc1
O=C(O)C1(Cc2cccc(Nc3nccs3)n2)CCC(Oc2cccc(Cl)c2F)CC1 (stereo not given)
C[C@@H]1CCNC(=O)c2cc3ccc(C(=O)Nc4nc5ccccc5n4CCCN(C)C)cc3n21
COc1cc(N2CCC(O)CC2)ccc1Nc1nc(Nc2ccccc2S(=O)(=O)C(C)C)c2[nH]cnc2n1
CCN(CC)CCOc1ccc(Nc2ncc3cc(-c4c(Cl)cccc4Cl)c(=O)n(C)c3n2)cc1
O=c1c(O)c(-c2ccc(O)c(O)c2)oc2cc(O)cc(O)c12
Cc1ccc(C(=O)Nc2ccc(CN3CCN(C)CC3)c(C(F)(F)F)c2)cc1C#Cc1cnc2[nH]ncc2c1
Cc1cc(-c2cc(O)ccc2Cl)cc2nnc(Nc3ccc(OCCN4CCCC4)cc3)nc12
COc1cc(N2CCN(C)CC2)ccc1Nc1nc(N)c(C(=O)c2c(Cl)cccc2Cl)s1
C=CC(=O)N1CCC[C@@H](n2nc(-c3cccc(C(=O)Nc4ccc(C(C)C)c(C)c4)c3)c3c(N)ncnc32)C1
Cn1ncc(NC(=O)c2nc(-c3c(F)cccc3F)sc2N)c1N1CC[C@@H](N)[C@H](F)CC1
Cc1cccc(/C=N/Nc2cc(N3CCOCC3)nc(OCCc3ccccn3)n2)c1
O=C(c1cccc(Cl)c1F)N1CCN(Cc2cccc(Nc3nccs3)n2)CC1
CN1CCN(Cc2ccc(-c3cnc4[nH]cc(-c5ccc6[nH]ccc6c5)c4c3)cc2)CC1
Cc1ccc(NC(=O)c2ccc(CN3CCN(C)CC3)cc2)cc1Nc1nc(-c2cccnc2)cs1
COc1cc(N2CCC(N3CCN(C)CC3)CC2)ccc1Nc1ncc(Cl)c(Nc2ccccc2P(C)(C)=O)n1
Cc1cc(Nc2ncc3c(n2)N(C)C(=O)N(c2cc(NC(=O)c4cccc(C(F)(F)F)c4)ccc2C)C3)n(C)n1
Cc1c(Cl)cccc1S(=O)(=O)Nc1nc(NCCc2ccccc2)nc2c1CN(Cc1ccccc1)CC2
CNC(=O)c1ccccc1Sc1ccc2c(/C=C/c3ccccn3)n[nH]c2c1
O=S(=O)(/N=C/c1c(O)ccc2ccccc12)c1cccs1
Cc1cc(F)ccc1-c1nc(NC(CO)CO)nc2c1ccc(=O)n2-c1c(F)cccc1F
Cc1cc(Nc2ncc3cc(-c4c(Cl)cccc4Cl)c(=O)n(C)c3n2)ccc1F
Cc1[nH]c2ccccc2c1C1=C(NCCc2ccc(F)cc2)C(=O)N(C)C1=O
Cc1cc(C)c(/C=C2\C(=O)Nc3ccccc32)[nH]1

Activity change, negative = inhibition, inactive:
c1ccc2c(-c3cnn4cc(-c5ccc(N6CCNCC6)cc5)cnc34)ccnc2c1 8.42% [at 6.37 µM]
